Tau fibril FP – tau fibrillization inhibition (FP) | actives 0.39% (n = 280,000) | K18 P301L tau heparin fibrillization, Alexa594 FP, 6 h | Potency, µM (series often up to 57.7 µM), for the others: at the top dose activity, negative = inhibition, usual class: inhibitors; further: potency means the concentration at half of the fitted maximal effect; nearly all actives have a fitted effect of over 55% in size
Target sequence (P10636 561-689 P618L limits assumed): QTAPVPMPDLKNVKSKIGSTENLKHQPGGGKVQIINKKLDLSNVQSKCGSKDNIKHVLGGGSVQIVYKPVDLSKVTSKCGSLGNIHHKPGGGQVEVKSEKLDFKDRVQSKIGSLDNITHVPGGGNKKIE
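Steps: dispense K18 P301L tau (15 uM plus 0.24 uM Alexa 594 tracer, final) in pH 7 sodium acetate; add compound; add heparin (20 uM final); incubate 6 hr, 37 C; add ThT (30 uM final); after 1 hr ambient, read FP.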
G9a inh – G9a (human) methyltransferase inhibition. Q96KQ7. G9a H3K9 monomethylation, AlphaScreen, 2 h. Potency, µM (series often up to 102 µM), without a hit: at the highest dose activity, negative = inhibition, most hits filed as inhibitors. actives 8.8% (n = 350,000); further: potency means the concentration at half of the fitted maximal effect; nearly all actives have a fitted effect of over 75% in size
Target sequence (Q96KQ7 913-1193 limits assumed): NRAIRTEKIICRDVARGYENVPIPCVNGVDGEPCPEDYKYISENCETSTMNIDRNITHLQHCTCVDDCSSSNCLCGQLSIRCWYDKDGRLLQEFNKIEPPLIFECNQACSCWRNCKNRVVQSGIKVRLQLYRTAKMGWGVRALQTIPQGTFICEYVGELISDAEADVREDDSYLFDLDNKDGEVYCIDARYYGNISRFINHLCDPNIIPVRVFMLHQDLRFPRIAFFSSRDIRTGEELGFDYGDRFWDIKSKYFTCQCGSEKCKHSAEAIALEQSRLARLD
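Enzyme 20 nM + cpd, 15 min RT; add b-H3K9 pep 500 nM / SAM 20 uM; 2 h RT; anti-H3K9me1 Ab 0.5 ug/mL + SA donor / anti-rabbit acceptor beads 20 ug/mL each, 10 min; AlphaScreen read.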
Coupling enz – coupling enzyme interference in Giardia aldolase counter-screen; activity change, negative = inhibition, % at 58.2 µM, hits read low; actives 0.67% (n = 290,000); coupling enzyme system counterscreen, AmpLite Red fluorescence; AID 2472; in the data active means activity change below about -30%
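Activity here indicates interference with the coupling reaction, not aldolase inhibition. Compounds at 57.5 uM final met coupling enzymes for 10 min at RT; substrate and AmpLite Red detection followed, with a 525/598 nm fluorescence read after 20 min.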
Tau fluor counter – counter-screen for tau fibril formation inhibitors | tau K18 P301L Alexa594 fluorescence, heparin fibrillization | Potency, µM (highest dose often 57.7 µM), for the others: top-dose activity change, negative = decrease | actives 0.93% (n = 280,000) | AID 1463; further: potency means the concentration at half of the fitted maximal effect; nearly all actives have a fitted effect of over 55% in size
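Human tau K18 P301L (15 uM unlabeled, 0.24 uM Alexa 594-labeled) in 100 mM sodium acetate pH 7 with 20 uM heparin, 6 hr at 37 C. ThT 30 uM added, 1 hr ambient; Alexa 594 FP and total fluorescence read at 555/632 nm.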
Tau ThT inhib – blocks human tau fibril formation measured by thioflavin T. P10636. recombinant tau K18 P301L, heparin-induced fibrillization, ThT fluorescence. Potency, µM (series often up to 57.4 µM), for the others: at the top dose activity, negative = inhibition, usual class: inhibitors. actives 2.1% (n = 270,000); further: potency means the concentration at half of the fitted maximal effect; nearly all actives have a fitted effect of over 55% in size
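Fibril formation assay: tau K18 P301L at 15 uM with trace Alexa 594 label, heparin inducer 20 uM, pH 7 sodium acetate buffer, 37 C for 6 hr; endpoint ThT signal.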
Sfp PPTase inh – blocks B. subtilis Sfp PPTase activity; Biochemical Sfp PPTase activity, qHTS; Q9F4F7; actives 3.5% (n = 310,000); Potency, µM, for the others: largest response in the series, negative = inhibition, usual class: inhibitors; AID 1490;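 further: the enzyme is Sfp with the accession as filed and its product quenches rhodamine fluorescence; potency means the concentration at half of the fitted maximal effect; 0% = enzyme reaction without inhibitor and -100% = no enzyme wells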
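Sfp 15 nM + cpd, 15 min RT; start w/ rhodamine-CoA 5 uM, BHQ-2-YbbR 12.5 uM (final); 50 mM Hepes pH 7.6, 10 mM MgCl2, 0.01% NP-40, 0.01% BSA; read 525/598 nm at 0 and 30 min.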
* marks the source's active call; other numbers are inactive results; [ ] = remark or other dose. Hits are enriched below; roughly 11% of the tested compounds scored in any of these assays. Unless noted, the call rests on the fitted dose curve; in most records, active means well fitted curve in the direction sought with a large enough effect; inconclusive means small, poorly fitted or top-dose-only effect, or another doubt; inactive means no such curve, though single readings can be large; an effect the other way counts as inactive or inconclusive. Unless noted, on the % scale 0 is the no-effect control and ±100 the full control effect.

Results for Cc1[nH]c2ccccc2c1/C=N/NC(=O)CNC(=O)Cc1ccccc1 ?
G9a inh: 71µM*; Sfp PPTase inh: 10%

How did C=CC[n+]1c(C)csc1Nc1cccc(Br)c1 do in these assays?
Tau fibril FP: 4%; G9a inh: 32µM*; Coupling enz: -6; Tau fluor counter: -26%; Tau ThT inhib: -14%; Sfp PPTase inh: -16%

Results for Cc1ccccc1OCC(=O)NN1CCN(C)CC1 ?
Tau fibril FP: -2%; G9a inh: -25%; Coupling enz: 2; Tau fluor counter: 1%; Tau ThT inhib: -1%; Sfp PPTase inh: 2%

How did COc1ccc(-n2ncc(C(=O)Nc3ccc4c(c3)OCCO4)c2C2CCN(C(=O)OC(C)(C)C)CC2)cc1 do in these assays?
Tau fibril FP: 3%; G9a inh: -44%[59 µM]; Tau fluor counter: inconclusive; Tau ThT inhib: -13%

How did COC1=C(OC)C(=O)C(CCCCCCCCCCO)=C(C)C1=O do in these assays?
Tau fibril FP: -9%; G9a inh: inconclusive; Coupling enz: -65*; Tau fluor counter: inconclusive; Tau ThT inhib: inconclusive; Sfp PPTase inh: 4%

How did O=C(Nc1cccc(F)c1)N1CC[C@@]2(CCCN(C(=O)c3csnn3)C2)C1 do in these assays?
G9a inh: 0%[12.7 µM]; Coupling enz: 2; Sfp PPTase inh: 16%

Results for Cc1oc2c(c(C)cc3oc(=O)c(CC(=O)NCCc4ccccc4F)c(C)c32)c1C ?
Tau fibril FP: -5%; G9a inh: 3%[59 µM]; Tau fluor counter: 7%; Tau ThT inhib: 4%

Results for O=C(c1nc2ccc(Cl)cn2c1CNCCc1cnccn1)N1CCCCCCC1 ?
G9a inh: 81%; Coupling enz: -1; Sfp PPTase inh: -6%

Results for O=C/C=C/c1c(-c2ccccc2)cc2oc3ccccc3cc1-2 ?
G9a inh: 8.9µM*; Coupling enz: -3; Sfp PPTase inh: -21%

Results for O=C(O)/C=C/C(=O)Nc1ccc(Oc2ncnc3cc(Cl)ccc23)nc1 ?
Tau fibril FP: 2%; G9a inh: inconclusive; Coupling enz: 9; Tau fluor counter: 2%; Tau ThT inhib: -10%; Sfp PPTase inh: 79µM*

What do the screens show for `COc1ccc(/C(C)=N/Nc2nc3ccccc3nc2C)cc1OC`?
Tau fibril FP: inconclusive; G9a inh: -5%; Coupling enz: -1; Tau fluor counter: inconclusive; Tau ThT inhib: 13µM*; Sfp PPTase inh: 0%

How did Nc1ccccc1Nc1cc(-c2ccccc2)nn1-c1cccc(Cl)c1 do in these assays?
Tau fibril FP: inconclusive; G9a inh: inconclusive; Coupling enz: -6; Tau fluor counter: 11µM*[quencher]; Tau ThT inhib: inconclusive; Sfp PPTase inh: 14%

What do the screens show for `Oc1ccccc1C(=S)N1CCCC1`?
G9a inh: 14%[0.501 µM]; Coupling enz: 3; Sfp PPTase inh: 50µM*

Results for Cc1ccc(N/C=C/C(=O)c2ccco2)c(O)c1 ?
Tau fibril FP: 2%; G9a inh: -13%; Coupling enz: -6; Tau fluor counter: -23%; Tau ThT inhib: 3.5µM*; Sfp PPTase inh: -11%

What do the screens show for `COc1ccc(CCN(C)Cc2c(O)ccc3cc(Br)ccc23)cc1OC`?
G9a inh: 25µM*; Coupling enz: -3; Sfp PPTase inh: -10%

How did COc1ccc(N2CCN(C(c3cc(OC)ccc3OC)c3nnnn3CC3CCCO3)CC2)cc1 (centres undefined) do in these assays?
Tau fibril FP: 10%; G9a inh: 14µM*; Coupling enz: 1; Tau fluor counter: -12%; Tau ThT inhib: -6%; Sfp PPTase inh: 15%

What do the screens show for `COc1ccc(/C=N/NC(=O)c2cccc(C(=O)N/N=C/c3ccc(OC)c(OC)c3)n2)cc1OC`?
G9a inh: -5%; Coupling enz: 2; Sfp PPTase inh: 17%

Results for CS(=O)(=O)N(Cc1ccco1)CC(O)Cn1c2ccccc2c2ccccc21 (centres undefined) ?
Tau fibril FP: -3%; G9a inh: 14µM*; Coupling enz: -1; Tau fluor counter: -25%; Tau ThT inhib: -11%; Sfp PPTase inh: 7%

Results for Cn1c(CS/C(N)=N/N=C/c2ccccc2)c(Br)c(=O)n1-c1ccccc1 ?
Tau fibril FP: inconclusive; G9a inh: 35µM*; Coupling enz: 1; Tau fluor counter: -12%; Tau ThT inhib: inconclusive; Sfp PPTase inh: 45µM*

Results for COCCn1c(C)cc(O)c(C(c2ccccc2Cl)N2CCN(c3ccccc3)CC2)c1=O (centres undefined) ?
Tau fibril FP: -10%; G9a inh: 51%[59 µM]; Tau fluor counter: 3%; Tau ThT inhib: inconclusive

What do the screens show for `CC(C)(C)Nc1nc(C(N)=O)nc(N2CCOCC2)n1`?
Tau fibril FP: 2%; G9a inh: -4%[12.7 µM]; Coupling enz: 1; Tau fluor counter: -2%; Tau ThT inhib: -1%; Sfp PPTase inh: 20%

Results for Cc1ccc(OCC(=O)N2CCC(Cc3ccccc3)CC2)c([N+](=O)[O-])n1 ?
G9a inh: 10µM*

Results for CN(C)CCn1nnnc1SCC1=C(C(=O)O)N2C(=O)[C@@H](NC(=O)Cc3csc(N)n3)[C@H]2SC1 ?
G9a inh: 16µM*

Results for O=C(/C=C/c1ccc(O)c([N+](=O)[O-])c1)c1ccc2ccccc2c1 ?
G9a inh: inconclusive; Coupling enz: 0; Sfp PPTase inh: -7%

How did COc1ccc(NC(=S)Nc2ccc(OCc3ccccc3)cc2)c(OC)c1 do in these assays?
Tau fibril FP: inconclusive; G9a inh: inconclusive; Coupling enz: 2; Tau fluor counter: 14µM*[quencher]; Tau ThT inhib: inconclusive; Sfp PPTase inh: -13%

How did COc1ccc(N2CCN(S(=O)(=O)c3ccc4oc(=O)c5ncn(C)c5c4c3)CC2)cc1 do in these assays?
Tau fibril FP: 2%; G9a inh: -7%[59 µM]; Tau fluor counter: 0%; Tau ThT inhib: 10%

Results for CCN1C(=O)[C@H]2[C@@H](c3ccc(-c4ccc(OC)cc4)c(OC)c3)N3CCCC[C@@]3(C(=O)OC)[C@H]2C1=O ?
G9a inh: -14%[2.33 µM]

How did COc1cccc(NS(=O)(=O)c2ccc3[nH]cc(C(=O)NCCC(C)C)c(=O)c3c2)c1 do in these assays?
Tau fibril FP: inconclusive; Coupling enz: -1; Tau fluor counter: inconclusive; Tau ThT inhib: 2%; Sfp PPTase inh: 7%

Results for O=C(NCCCN1CCCC1)C1CCN(C(=O)c2cc3sccc3n2Cc2ccc(F)cc2)CC1 ?
Tau fibril FP: 14%; G9a inh: 50µM*; Coupling enz: 3; Tau fluor counter: -3%; Tau ThT inhib: -17%; Sfp PPTase inh: -8%

What do the screens show for `CCN(c1ccc(NC(=O)CSc2nnc3nc(C)cc(C)n23)cc1)C(C)C`?
Tau fibril FP: 10%; G9a inh: 45µM*; Coupling enz: 1; Tau fluor counter: -16%; Tau ThT inhib: -17%; Sfp PPTase inh: 4%
